Data published in the supplement of paper PMC4466140.

The binders below were run against SpBzz1-D2 (assay: SPOT peptide array binding signal intensity (averaged, normalized) (arbitrary units (background-subtracted, floor 0; scale differs between SH3 domains)); higher = stronger binding of the SH3 domain to the peptide).
Procedure, shortened: (§1)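 The binding signal is the normalized, background-subtracted spot intensity averaged over replicates; its arbitrary units differ between domains. It was obtained by incubating 10 μg/ml GST-fused SH3 domains from four yeast species overnight at 4°C in TBS-based blocking buffer on cellulose membranes with synthetic 15-mer peptides, cysteines replaced by serines, then detecting with anti-GST antibody, HRP anti-mouse secondary and luminol.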

Binder	SPOT peptide array binding signal intensity
RVRKTHVPASKRPSG	≤ 0
KKEKKPPKIPKKVYT	0.75

Each binder was assayed against SpCyk3 in the same assay as above.
Procedure, shortened: as §1

Binder	SPOT peptide array binding signal intensity
RVRKTHVPASKRPSG	≤ 0
KKEKKPPKIPKKVYT	≤ 0

What follows are binders tested against SpHof1 in the same assay as above.
Procedure, shortened: as §1

Binder	SPOT peptide array binding signal intensity
RVRKTHVPASKRPSG	89.5
KKEKKPPKIPKKVYT	1.75

The binders below were run against SpHof1-2 in the same assay as above.
Procedure, shortened: as §1

Binder	SPOT peptide array binding signal intensity
RVRKTHVPASKRPSG	≤ 0
KKEKKPPKIPKKVYT	1

These binders were tested against SpHof1-3 in the same assay as above.
Procedure, shortened: as §1

Binder	SPOT peptide array binding signal intensity
RVRKTHVPASKRPSG	247
KKEKKPPKIPKKVYT	6.25

Each binder was assayed against SpHse1 in the same assay as above.
Procedure, shortened: as §1

Binder	SPOT peptide array binding signal intensity
RVRKTHVPASKRPSG	112
KKEKKPPKIPKKVYT	1.5

What follows are binders tested against SpLsb1 in the same assay as above.
Procedure, shortened: as §1

Binder	SPOT peptide array binding signal intensity
RVRKTHVPASKRPSG	3.75
KKEKKPPKIPKKVYT	55

What follows are binders tested against SpLsb4 in the same assay as above.
Procedure, shortened: as §1

Binder	SPOT peptide array binding signal intensity
RVRKTHVPASKRPSG	224
KKEKKPPKIPKKVYT	≤ 0

These binders were tested against SpMyo1 in the same assay as above.
Procedure, shortened: as §1

Binder	SPOT peptide array binding signal intensity
RVRKTHVPASKRPSG	4.25
KKEKKPPKIPKKVYT	3.25

What follows are binders tested against SpNbp2 in the same assay as above.
Procedure, shortened: as §1

Binder	SPOT peptide array binding signal intensity
RVRKTHVPASKRPSG	78
KKEKKPPKIPKKVYT	≤ 0

The binders below were run against SpPex13 in the same assay as above.
Procedure, shortened: as §1

Binder	SPOT peptide array binding signal intensity
RVRKTHVPASKRPSG	2
KKEKKPPKIPKKVYT	≤ 0

Each binder was assayed against SpRvs167 in the same assay as above.
Procedure, shortened: as §1

Binder	SPOT peptide array binding signal intensity
RVRKTHVPASKRPSG	1.17
KKEKKPPKIPKKVYT	8.33

These binders were tested against SpSla1-D1-D2 in the same assay as above.
Procedure, shortened: as §1

Binder	SPOT peptide array binding signal intensity
RVRKTHVPASKRPSG	4
KKEKKPPKIPKKVYT	4

What follows are binders tested against SpSla1-D3 in the same assay as above.
Procedure, shortened: as §1

Binder	SPOT peptide array binding signal intensity
RVRKTHVPASKRPSG	≤ 0
KKEKKPPKIPKKVYT	3.5

The binders below were run against AgAbp1 in the same assay as above.
Procedure, shortened: as §1

Binder	SPOT peptide array binding signal intensity
KKEKKPPKIPKKVYT	2950

Each binder was assayed against AgBbc1 in the same assay as above.
Procedure, shortened: as §1

Binder	SPOT peptide array binding signal intensity
KKEKKPPKIPKKVYT	9.5

Each binder was assayed against AgBem1-D1 in the same assay as above.
Procedure, shortened: as §1

Binder	SPOT peptide array binding signal intensity
KKEKKPPKIPKKVYT	8

Each binder was assayed against AgBzz1-D1 in the same assay as above.
Procedure, shortened: as §1

Binder	SPOT peptide array binding signal intensity
KKEKKPPKIPKKVYT	253

Each binder was assayed against AgBzz1-D2 in the same assay as above.
Procedure, shortened: as §1

Binder	SPOT peptide array binding signal intensity
KKEKKPPKIPKKVYT	43

What follows are binders tested against AgCyk3 in the same assay as above.
Procedure, shortened: as §1

Binder	SPOT peptide array binding signal intensity
KKEKKPPKIPKKVYT	≤ 0

What follows are binders tested against AgFus1 in the same assay as above.
Procedure, shortened: as §1

Binder	SPOT peptide array binding signal intensity
KKEKKPPKIPKKVYT	1

These binders were tested against AgHof1 in the same assay as above.
Procedure, shortened: as §1

Binder	SPOT peptide array binding signal intensity
KKEKKPPKIPKKVYT	29.2

The binders below were run against AgHse1 in the same assay as above.
Procedure, shortened: as §1

Binder	SPOT peptide array binding signal intensity
KKEKKPPKIPKKVYT	35.5

What follows are binders tested against AgLsb1 in the same assay as above.
Procedure, shortened: as §1

Binder	SPOT peptide array binding signal intensity
KKEKKPPKIPKKVYT	≤ 0

What follows are binders tested against AgLsb4 in the same assay as above.
Procedure, shortened: as §1

Binder	SPOT peptide array binding signal intensity
KKEKKPPKIPKKVYT	1.5

These binders were tested against AgMyo5 in the same assay as above.
Procedure, shortened: as §1

Binder	SPOT peptide array binding signal intensity
KKEKKPPKIPKKVYT	≤ 0

What follows are binders tested against AgNbp2 in the same assay as above.
Procedure, shortened: as §1

Binder	SPOT peptide array binding signal intensity
KKEKKPPKIPKKVYT	19

The binders below were run against AgRvs167 in the same assay as above.
Procedure, shortened: as §1

Binder	SPOT peptide array binding signal intensity
KKEKKPPKIPKKVYT	2.5

These binders were tested against AgSho1 in the same assay as above.
Procedure, shortened: as §1

Binder	SPOT peptide array binding signal intensity
KKEKKPPKIPKKVYT	5

The binders below were run against AgSla1-D1-D2 in the same assay as above.
Procedure, shortened: as §1

Binder	SPOT peptide array binding signal intensity
KKEKKPPKIPKKVYT	≤ 0

The binders below were run against AgSla1-D3 in the same assay as above.
Procedure, shortened: as §1

Binder	SPOT peptide array binding signal intensity
KKEKKPPKIPKKVYT	4.5

Each binder was assayed against CaAbp1-D1 in the same assay as above.
Procedure, shortened: as §1

Binder	SPOT peptide array binding signal intensity
KKEKKPPKIPKKVYT	892

The binders below were run against CaAbp1-D2 in the same assay as above.
Procedure, shortened: as §1

Binder	SPOT peptide array binding signal intensity
KKEKKPPKIPKKVYT	1670

These binders were tested against CaBbc1 in the same assay as above.
Procedure, shortened: as §1

Binder	SPOT peptide array binding signal intensity
KKEKKPPKIPKKVYT	88.5

Each binder was assayed against CaBem1-D1 in the same assay as above.
Procedure, shortened: as §1

Binder	SPOT peptide array binding signal intensity
KKEKKPPKIPKKVYT	28

The binders below were run against CaBzz1-D1 in the same assay as above.
Procedure, shortened: as §1

Binder	SPOT peptide array binding signal intensity
KKEKKPPKIPKKVYT	1950

Each binder was assayed against CaBzz1-D2 in the same assay as above.
Procedure, shortened: as §1

Binder	SPOT peptide array binding signal intensity
KKEKKPPKIPKKVYT	2760

Each binder was assayed against CaCyk3 in the same assay as above.
Procedure, shortened: as §1

Binder	SPOT peptide array binding signal intensity
KKEKKPPKIPKKVYT	≤ 0

These binders were tested against CaFus1 in the same assay as above.
Procedure, shortened: as §1

Binder	SPOT peptide array binding signal intensity
KKEKKPPKIPKKVYT	99

Each binder was assayed against CaHof1 in the same assay as above.
Procedure, shortened: as §1

Binder	SPOT peptide array binding signal intensity
KKEKKPPKIPKKVYT	1

The binders below were run against CaHse1 in the same assay as above.
Procedure, shortened: as §1

Binder	SPOT peptide array binding signal intensity
KKEKKPPKIPKKVYT	110

These binders were tested against CaLsb1 in the same assay as above.
Procedure, shortened: as §1

Binder	SPOT peptide array binding signal intensity
KKEKKPPKIPKKVYT	0.25

These binders were tested against CaLsb4 in the same assay as above.
Procedure, shortened: as §1

Binder	SPOT peptide array binding signal intensity
KKEKKPPKIPKKVYT	≤ 0

The binders below were run against CaMyo5 in the same assay as above.
Procedure, shortened: as §1

Binder	SPOT peptide array binding signal intensity
KKEKKPPKIPKKVYT	1.5

These binders were tested against CaNbp2 in the same assay as above.
Procedure, shortened: as §1

Binder	SPOT peptide array binding signal intensity
KKEKKPPKIPKKVYT	10

Each binder was assayed against CaRvs167 in the same assay as above.
Procedure, shortened: as §1

Binder	SPOT peptide array binding signal intensity
KKEKKPPKIPKKVYT	2

The binders below were run against CaRvs167-3 in the same assay as above.
Procedure, shortened: as §1

Binder	SPOT peptide array binding signal intensity
KKEKKPPKIPKKVYT	4.5

Each binder was assayed against CaSho1 in the same assay as above.
Procedure, shortened: as §1

Binder	SPOT peptide array binding signal intensity
KKEKKPPKIPKKVYT	13

The binders below were run against CaSla1-D1-D2 in the same assay as above.
Procedure, shortened: as §1

Binder	SPOT peptide array binding signal intensity
KKEKKPPKIPKKVYT	79

What follows are binders tested against CaSla1-D3 in the same assay as above.
Procedure, shortened: as §1

Binder	SPOT peptide array binding signal intensity
KKEKKPPKIPKKVYT	≤ 0

The binders below were run against ScAbp1 in the same assay as above.
Procedure, shortened: as §1

Binder	SPOT peptide array binding signal intensity
KKEKKPPKIPKKVYT	901

What follows are binders tested against ScBbc1 in the same assay as above.
Procedure, shortened: as §1

Binder	SPOT peptide array binding signal intensity
KKEKKPPKIPKKVYT	1

The binders below were run against ScBem1-D1 in the same assay as above.
Procedure, shortened: as §1

Binder	SPOT peptide array binding signal intensity
KKEKKPPKIPKKVYT	16

These binders were tested against ScBzz1-D1 in the same assay as above.
Procedure, shortened: as §1

Binder	SPOT peptide array binding signal intensity
KKEKKPPKIPKKVYT	98

What follows are binders tested against ScBzz1-D2 in the same assay as above.
Procedure, shortened: as §1

Binder	SPOT peptide array binding signal intensity
KKEKKPPKIPKKVYT	9.5

These binders were tested against ScCyk3 in the same assay as above.
Procedure, shortened: as §1

Binder	SPOT peptide array binding signal intensity
KKEKKPPKIPKKVYT	≤ 0

The binders below were run against ScFus1 in the same assay as above.
Procedure, shortened: as §1

Binder	SPOT peptide array binding signal intensity
KKEKKPPKIPKKVYT	≤ 0

The binders below were run against ScHof1 in the same assay as above.
Procedure, shortened: as §1

Binder	SPOT peptide array binding signal intensity
KKEKKPPKIPKKVYT	1.5

What follows are binders tested against ScHse1 in the same assay as above.
Procedure, shortened: as §1

Binder	SPOT peptide array binding signal intensity
KKEKKPPKIPKKVYT	91

These binders were tested against ScLsb1 in the same assay as above.
Procedure, shortened: as §1

Binder	SPOT peptide array binding signal intensity
KKEKKPPKIPKKVYT	4.75

Each binder was assayed against ScLsb2 in the same assay as above.
Procedure, shortened: as §1

Binder	SPOT peptide array binding signal intensity
KKEKKPPKIPKKVYT	2

What follows are binders tested against ScLsb3 in the same assay as above.
Procedure, shortened: as §1

Binder	SPOT peptide array binding signal intensity
KKEKKPPKIPKKVYT	256

Each binder was assayed against ScLsb4 in the same assay as above.
Procedure, shortened: as §1

Binder	SPOT peptide array binding signal intensity
KKEKKPPKIPKKVYT	≤ 0

The binders below were run against ScMyo3 in the same assay as above.
Procedure, shortened: as §1

Binder	SPOT peptide array binding signal intensity
KKEKKPPKIPKKVYT	≤ 0

What follows are binders tested against ScMyo5 in the same assay as above.
Procedure, shortened: as §1

Binder	SPOT peptide array binding signal intensity
KKEKKPPKIPKKVYT	4.25

What follows are binders tested against ScNbp2 in the same assay as above.
Procedure, shortened: as §1

Binder	SPOT peptide array binding signal intensity
KKEKKPPKIPKKVYT	2

These binders were tested against ScPex13 in the same assay as above.
Procedure, shortened: as §1

Binder	SPOT peptide array binding signal intensity
KKEKKPPKIPKKVYT	11

These binders were tested against ScRvs167 in the same assay as above.
Procedure, shortened: as §1

Binder	SPOT peptide array binding signal intensity
KKEKKPPKIPKKVYT	2

What follows are binders tested against ScSho1 in the same assay as above.
Procedure, shortened: as §1

Binder	SPOT peptide array binding signal intensity
KKEKKPPKIPKKVYT	109

The binders below were run against ScSla1-D1-D2 in the same assay as above.
Procedure, shortened: as §1

Binder	SPOT peptide array binding signal intensity
KKEKKPPKIPKKVYT	10

The binders below were run against ScSla1-D3 in the same assay as above.
Procedure, shortened: as §1

Binder	SPOT peptide array binding signal intensity
KKEKKPPKIPKKVYT	14.5

The binders below were run against SpAbp1-D1 in the same assay as above.
Procedure, shortened: as §1

Binder	SPOT peptide array binding signal intensity
KKEKKPPKIPKKVYT	396

What follows are binders tested against SpBbc1 in the same assay as above.
Procedure, shortened: as §1

Binder	SPOT peptide array binding signal intensity
KKEKKPPKIPKKVYT	3.5

These binders were tested against SpBzz1-D1 in the same assay as above.
Procedure, shortened: as §1

Binder	SPOT peptide array binding signal intensity
KKEKKPPKIPKKVYT	158
